Measurements as given in PubChem BioAssay AID743449 (Broad Institute, 2014).
In all, about 9,900 compounds went through this assay and about 90 (0.9%) were called active. Roughly 2% stayed inconclusive and do not appear here. The full list was thinned out, with actives kept by preference. Unmarked numbers belong to inactive results.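 Rule for the calls: active = mean normalized replicate activity at least 50 and at least half of replicates each reaching 50; inconclusive = only one of the two criteria met; inactive = neither criterion met.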

test: YAP1 pathway inhibitors via CTGF transcript, primary screen, DLD1 colon cancer cells, RT-qPCR, single point (AID 743449); conditions: DLD1 CTGF mRNA qPCR, 24 h; at 12.5 µM; active compounds read high;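 note: 0% = neutral control wells and 100% = dasatinib control wells; higher means stronger suppression of CTGF expression like dasatinib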

Q: With C[C@@H]1CN([C@@H](C)CO)C(=O)c2cc(NC(=O)Cc3ccccc3)ccc2O[C@@H](C)CCCCO[C@H]1CN(C)Cc1ccncc1 as the compound, how does the inhibition read?
A: Its inhibition is 2.97%.

Q: Which inhibition does the source give for C/C=C/c1cccc(-c2nc(C(=O)N3CCCCC3)cc3c2[C@H](CCO)N(C(=O)NC(C)C)C3)c1 here?
A: Its inhibition is 1.73%.

Q: For COc1ccccc1C#Cc1ccc([C@@H]2[C@@H](C#N)N(C(=O)C3CCC3)[C@@H]2CO)cc1, which inhibition is on record?
A: Its inhibition is 21%.

Q: With CC(C)N(C[C@H]1N[C@H](CO)[C@H]1c1ccccc1)S(=O)(=O)c1ccccc1 as the compound, how does the inhibition read?
A: Its inhibition is -1.38%.

Q: For COc1ccc(NC(=O)N2CCCCN3[C@@H](CO)[C@H](c4ccc(-c5ccccc5F)cc4)[C@@H]3C2)cc1, which inhibition is on record?
A: The inhibition was 59.6% (active).

Q: With C[C@H]1CC=CC[C@H](c2cccc(Cl)c2)NC(=O)[C@H](Cc2ccccc2)N(C)C(=O)c2ccccc2O1 (mixture of isomers) as the compound, how does the inhibition read?
A: The inhibition was -228%.

Q: Which inhibition does the source give for COCC(=O)N1CC(=O)N2[C@H](CO)[C@@H](c3ccc(C#CC4CC4)cc3)[C@H]2C1 here?
A: The inhibition was 62.3% (active).

Q: With COCC(=O)N1[C@H](CO)[C@H](c2ccc(C#CC(C)C)cc2)[C@@H]1CNC(C)=O as the compound, how does the inhibition read?
A: The inhibition was 26.8%.

Q: For C[C@H]1CN([C@@H](C)CO)C(=O)c2cc(C#Cc3ccccc3)cnc2O[C@@H]1CN(C)C(=O)c1ccccc1, which inhibition is on record?
A: The inhibition was 34.5%.

Q: For CCC(=O)N(CC(C)C)C[C@@H]1[C@@H](c2ccccc2)[C@H](CO)N1C(=O)C1CCC1, which inhibition is on record?
A: The inhibition was 3.26%.

Q: For C[C@@H]1CN([C@H](C)CO)C(=O)c2cccc(NC(=O)c3nc4ccccc4s3)c2O[C@H]1CN(C)C(=O)Nc1ccc2c(c1)OCO2, which inhibition is on record?
A: Its inhibition is 73% (active).

Q: With COc1ccccc1-c1cccc(-c2nc(C(=O)NCc3ccncc3)cc3c2[C@@H](CCO)N([S@](=O)C(C)(C)C)C3)c1 as the compound, how does the inhibition read?
A: The inhibition was 20%.

Q: With COc1ccc(NC(=O)N(C)C[C@H]2Oc3c(NC(=O)CCCCCC(=O)Nc4ccccc4N)cccc3C(=O)N([C@@H](C)CO)C[C@@H]2C)cc1 as the compound, how does the inhibition read?
A: Its inhibition is 30.8%.

Q: With C[C@H]1CN([C@@H](C)CO)C(=O)c2ccccc2-c2ccccc2CO[C@@H]1CN(C)C(=O)[C@H](Cc1ccccc1)N(C)C as the compound, how does the inhibition read?
A: Its inhibition is -17.8%.

Q: With C[C@@H]1CCCCO[C@H](CN(C)Cc2ccc(C(=O)O)cc2)[C@@H](C)CN([C@@H](C)CO)C(=O)c2cc(N(C)C)ccc2O1 as the compound, how does the inhibition read?
A: The inhibition was -1.12%.
